Source: paper PMC5540273 (PLoS ONE, 2017)

Key:
Settings in all cases: concentration: 1 μM, replicates: in singlicate; n = 1
MAP3K15 = test system: MAP3K15
MAP3K1 = test system: MAP3K1
MAP3K2 = test system: MAP3K2
MAP3K3 = test system: MAP3K3
MAP3K4 = test system: MAP3K4
MAP4K2 = test system: MAP4K2
MAP4K3 = test system: MAP4K3
MAP4K4 = test system: MAP4K4
MAP4K5 = test system: MAP4K5
MAPKAPK2 = test system: MAPKAPK2
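Further: KINOMEscan kinase panel screen.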

| Compound | %Inh (MAP3K15) [%] | %Inh (MAP3K1) [%] | %Inh (MAP3K2) [%] | %Inh (MAP3K3) [%] | %Inh (MAP3K4) [%] | %Inh (MAP4K2) [%] | %Inh (MAP4K3) [%] | %Inh (MAP4K4) [%] | %Inh (MAP4K5) [%] | %Inh (MAPKAPK2) [%] |
| --- | --- | --- | --- | --- | --- | --- | --- | --- | --- | --- |
| Cl.Cl.NCC(NC(=O)c1cc(-c2ccccc2)c(-c2ccnc3[nH]ccc23)s1)c1ccccc1 (stereo not shown) [GSK1321561] | 0 | 22 | 27 | 0 | 0 | 64 | 0 | 98 | 24 | 0 |
| CCc1ccc(-c2ccc3c(c2)-c2c(cnn2C)S(=O)(=O)N3C)cc1 | 0 | 34 | 0 | 0 | 23 | 0 | 3 | 0 | 1 | 13 |
| COCCOCCOc1cc2ncc3c4ccc(C#N)cc4[nH]c3c2cc1OC | 65 | 0 | 0 | 4 | 17 | 11 | 39 | 42 | 19 | 0 |
| C[C@@H]1CC[C@@H](C(=O)Nc2ccccc2)CN1c1cc(-c2ccc3c(N)n[nH]c3c2)nc(N)n1 [GSK2286062] | 46 | 0 | 16 | 0 | 4 | 3 | 0 | 0 | 0 | 0 |
| COc1ccc(-c2coc3ccc(-c4nnc(SCc5ccc(OC)c(C(F)(F)F)c5)o4)cc23)cc1 | 0 | 0 | 10 | 0 | 0 | 0 | 0 | 6 | 0 | 0 |
| COc1cc(Nc2nccc(-c3c(-c4cccc(NC(=O)c5c(F)cccc5F)c4)nn4ncccc34)n2)cc(OC)c1OC [GSK327238] | 0 | 11 | 95.4 | 92.9 | 88 | 12 | 83 | 67 | 98.8 | 7 |
| CC(C)(C)c1ccc2nccc(Nc3cccc(O)c3)c2c1 [GW856795] | 0 | 0 | 0 | 0 | 0 | 100 | 0 | 23 | 29 | 11 |
| FC(F)(F)c1ccc(/C=C/c2cncnc2Nc2ccc3[nH]c(Cc4ccccc4)nc3c2)cc1 [GW709199] | 0 | 0 | 0 | 1 | 15 | 0 | 0 | 0 | 0 | 3 |
| Cn1cc(-c2ccc3c(c2)CCN3C(=O)Cc2cccc(Cl)c2)c2c(N)ncnc21 [GSK2606590] | 17 | 11 | 84 | 56 | 52 | 8 | 71 | 0 | 79 | 19 |
| C[C@@H](Oc1cc(-n2cnc3cc(-c4ccnc(NCCS(C)(=O)=O)c4)ccc32)sc1C(N)=O)c1ccccc1Cl [GSK907232] | 6 | 92 | 10 | 0 | 35 | 20 | 85 | 21 | 96.3 | 0 |
| CCCCc1nn2ncccc2c1-c1ccnc(Nc2ccc(N3CCN(C)CC3)cc2)n1 [GW684941] | 9 | 16 | 37 | 49 | 40 | 0 | 12 | 0 | 21 | 0 |
| COc1cc(Nc2nccc(N3CCC(NC(=O)Nc4cccc(C(C)=O)c4)C3)n2)cc(OC)c1OC (stereo not shown) [GSK1379753] | 0 | 1 | 22 | 0 | 0 | 8 | 0 | 3 | 0 | 0 |
| Fc1ccc(-c2ncn(C3CCNCC3)c2-c2ccnc(Oc3ccc(-c4ccccc4)cc3)n2)cc1 [SB-245391] | 22 | 25 | 22 | 29 | 14 | 44 | 3 | 9 | 26 | 0 |
| O=C(NC1CCN(c2ccnc(Nc3ccc(F)cc3)n2)C1)c1cc2ccccc2s1 (stereo not shown) [GSK1379716] | 0 | 16 | 12 | 0 | 0 | 0 | 0 | 0 | 0 | 32 |
| c1ccc(Oc2ccc(Nc3ccnc4cc(-c5ccc(CNCCN6CCOCC6)o5)ccc34)cc2)nc1 [GW567145] | 0 | 9 | 1 | 0 | 0 | 0 | 0 | 9 | 56 | 0 |
| CN1CCN(CCCNc2nccc(-c3c(-c4ccc(F)cc4)nn4cc(C(F)(F)F)ccc34)n2)CC1 [GW621581] | 4 | 4 | 0 | 0 | 0 | 0 | 30 | 33 | 0 | 5 |
